According to PubChem BioAssay (EPA / NIEHS):
Calls of active or inactive are those of the source. The calls were made as follows: active = hit-call score of the fitted dose curve at least 0.9, where 1 is the maximum; inactive = score below 0.9.

These molecules were tested against Myc proto-oncogene protein (Homo sapiens) (UniProt P01106) (assay: ATG_Myc_CIS: Attagene CIS-FACTORIAL HepG2 Assay for human Myelocytomatosis (Myc) Proto-Oncogene Transcription Factor (AID 2282990)). Conditions: HepG2, Attagene cis-reporter transcription factor activity; actives raise or lower the signal.
Myc proto-oncogene protein (Homo sapiens), sequence (P01106 whole entry, looked up): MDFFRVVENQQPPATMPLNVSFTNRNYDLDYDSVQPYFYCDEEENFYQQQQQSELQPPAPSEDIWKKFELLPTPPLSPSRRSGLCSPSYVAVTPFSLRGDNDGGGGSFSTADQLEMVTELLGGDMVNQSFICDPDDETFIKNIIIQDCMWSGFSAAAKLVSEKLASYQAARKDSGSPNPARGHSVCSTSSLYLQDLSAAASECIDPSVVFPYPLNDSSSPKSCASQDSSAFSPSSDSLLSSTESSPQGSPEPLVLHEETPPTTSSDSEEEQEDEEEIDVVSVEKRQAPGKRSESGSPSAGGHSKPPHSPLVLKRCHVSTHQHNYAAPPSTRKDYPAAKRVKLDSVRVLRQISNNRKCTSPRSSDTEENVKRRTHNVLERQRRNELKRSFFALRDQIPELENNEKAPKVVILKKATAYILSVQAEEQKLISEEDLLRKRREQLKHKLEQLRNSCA
Protocol: ATG_CIS is a cell-based, multiplexed-readout assay that uses HepG2, a human liver cell line, with measurements taken at 24 hours after chemical dosing in a 24-well plate.ATG_Myc_CIS is one of 52 assay component(s) measured or calculated from the ATG_CIS assay. It is designed to make measurements of mRNA induction, a form of inducible reporter, as detected with fluorescence intensity signals by Reverse transcription polymerase chain reaction (RT-PCR) and Capillary electrophoresis technology.Data from the assay component ATG_Myc_CIS was analyzed into 1 assay endpoint. This assay endpoint, ATG_Myc_CIS, was analyzed with bidirectional fitting relative to DMSO as the negative control and baseline of activity. Using a type of inducible reporter, measures of mRNA for gain or loss-of-signal activity can be used to understand the reporter gene at the transcription factor-level as they relate to the gene MYC. Furthermore, this assay endpoint can be referred to as a primary readout, because this assay has produced multiple assay endpoints where this one serves a reporter gene function. To generalize the intended target to other relatable targets, this assay endpoint is annotated to the dna binding intended target family, where the subfamily is basic helix-loop-helix leucine zipper.
Human liver HepG2 cells are transiently transfected with multiple reporter transcription units (MRTUs) in 6-well plates using FuGene 6 reagent (Roche; 3 ml FuGene/1 mg DNA). The MRTU constructs are regulated by a cis-regulating element (promoter). […] A major difference between the CIS and TRANS system is that in CIS activities of endogenous TFs are measured, whereas the TRANS assay evaluates changes in activities of exogenous, chimeric NR-Gal4 proteins. […] At the end of 24 hour incubation, total RNA was isolated using TriZol reagent (Invitrogen). The isolated RNA is then reverse-transcribed using oligo(dT) primer and Mo-MLV reverse transcriptase (Invitrogen) with DNAse I (Ambion) treatment for 30 min. The one-tenth of the produced cDNA was amplified by PCR using Taq DNA polymerase (Invitrogen) and two reporter sequence-specific primers. The PCR products were fluorescently labeled by primer extension with 6-arboxyfluorescein (6-FAM) 5'-labeled reporter sequence-specific primer (2 min at 95 C, 20 s at 68 C and 10 min at 72 C) and these products were digested with 5U of HpaI (New England Biolabs) for 2h at 37 C. The fragments were purified using Qiaquick PCR columns (Qiagen), analyzed on an ABI 3130xL genetic analyzer (Applied Biosystems) with peak positions identified by using a set of X-rhodamine (ROX)-labeled MapMarker1000 molecular weight standards (BioVentures). The raw capillary electrophoresis data was processed using Attagraph software (Attagene).

Compound	outcome	AC50
C=CCCCCCCCCCCCC	inactive	–
Cc1cc(Cc2ccc(N)c(C)c2)ccc1N	inactive	–
CCCC[C@H]1CN(CC2CCOCC2)C(=O)OC12CCN(C1(C)CCN(C(=O)c3c(C)ncnc3C)CC1)CC2	inactive	–
CC(C)c1cccc(C(C)C)c1	inactive	–
CC(C)COC(=O)CCCCC(=O)OCC(C)C	inactive	–
C/C=C/c1ccc(OC)cc1	inactive	–
O=Cc1ccccc1C=O	inactive	–
OCC(CO)n1cnc(-c2ccc(F)cc2)c1-c1ccnc(Oc2ccccc2)n1	inactive	–
NCCOCCOCCN	inactive	–
CCCCCCC(CCCCCCCCCCC(=O)OCC(COC(C)=O)OC(C)=O)OC(C)=O (stereo not given)	inactive	–
Cc1c(C)c2c(c(C)c1O)CCC(C)(COc1ccc(CC3SC(=O)NC3=O)cc1)O2 (stereo not given)	inactive	–
NC(=Nc1ccccc1)Nc1ccccc1	inactive	–
O=[Si]=O	inactive	–
COc1ccc(OC(F)(F)F)cc1CN[C@H]1CCCN[C@H]1c1ccccc1	inactive	–
CC(=O)CC(c1ccccc1)c1c(O)c2ccccc2oc1=O (stereo not given)	inactive	–
O=NO	inactive	–
CC1=C(C)S(=O)(=O)CCS1(=O)=O	inactive	–
COC(=O)[C@H]1[C@H]2C[C@@H]3c4[nH]c5cc(OC)ccc5c4CCN3C[C@H]2C[C@@H](OC(=O)c2cc(OC)c(OC)c(OC)c2)[C@@H]1OC	inactive	–
O=C(N[C@@H](c1ccccc1)[C@@H]1CCCCN1)c1cccc(C(F)(F)F)c1Cl	–	54 µM (active)
CC(=O)[C@@]1(O)CC[C@H]2[C@@H]3CCC4=CC(=O)CC[C@]4(C)[C@H]3CC[C@@]21C	inactive	–

Compound	outcome	AC50
CCCCCCCCCC[N+](C)(C)[O-]	inactive	–
CC(=O)O	inactive	–
O=C(O)CN(CC(=O)O)CC(=O)O	inactive	–
CS(=O)(=O)c1ccc([C@@H](C[C@H]2CCC(=O)C2)C(=O)Nc2cnccn2)cc1Cl	inactive	–
CC(COCC(C)OC(=O)c1ccccc1)OC(=O)c1ccccc1 (stereo not given)	inactive	–
C#CC(O)C(CC)CCCC (stereo not given)	inactive	–
Cn1cnc2c1c(=O)[nH]c(=O)n2C	inactive	–
O=C1OC(c2ccc(O)cc2)(c2ccc(O)cc2)c2ccccc21	–	180 µM (active)
O=C(Oc1ccccc1)c1cccc(C(=O)Oc2ccccc2)c1	inactive	–
CC(C)(O)c1ccc(CNC(=O)c2cccnc2Oc2ccc(F)cc2)cc1	inactive	–
Cc1cc(SC2=C(O)C[C@@](CCc3ccc(N)cc3)(C(C)C)OC2=O)c(C(C)(C)C)cc1CO	inactive	–
CCCCCCCCCCCCCCOS(=O)(=O)O	inactive	–
O=C1c2c(O)cccc2Cc2cccc(O)c21	inactive	–
O=C1O[C@H]([C@H](O)CO)C(O)=C1O	inactive	–
O=C(O)c1[nH]n(-c2ccc(S(=O)(=O)O)cc2)c(=O)c1N=Nc1ccc(S(=O)(=O)O)cc1	inactive	–
CSc1ccc(Oc2ccc(S(N)(=O)=O)cc2CN(C)C)cc1C	inactive	–
S=c1[nH]c2ccccc2s1	inactive	–
CC(N)=O	inactive	–
CCCCC(CC)COC(=O)CCCCCCCC(=O)OCC(CC)CCCC (stereo not given)	inactive	–
CCCCc1nc2cccnc2n1Cc1ccc(-c2ccccc2-c2nnn[nH]2)cc1	inactive	–
